# Results taken from PubChem BioAssay.
# “And” between values parts separate entries of the source, which are not always exact repeats. Identical values can stand only once. The source made the active and inactive calls.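 Rule for the calls, unless noted: active = thallium flux through the channel raised or lowered by more than 3 SD from vehicle-only wells, actives on both sides; inactive = the rest.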 Non-standard residues stand in square brackets, D forms with d. Residues, ends and D or L forms follow the SMILES beside them. pGlu = O=C1CC[C@@H](C(=O)O)N1; Thz = O=C(O)[C@@H]1CSCN1
# What was measured:
# [1] = modulation of C. elegans fzo-1 (AID 1259413; call rule not given here;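 note: fzo-1 mutant C. elegans worms in liquid wells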); conditions: C. elegans fzo-1 modulator screen, mean read-out; stronger effect = higher value
# [2] = sensitizers of A549 cells to miR-34 induction, primary screen, imaging, A549 dox-inducible miR-34, nuclei and caspase counts (AID 1347080;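 active = compounds whose cell count with miR-34 switched on is under 0.7 times the count with it off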); conditions: A549 miR-34 inducible, Hoechst nuclei count, 48 h
# [3] = survival rescue of mitochondrial mutant cells in low glucose, primary screen, MELAS cybrids, Rieske KO mouse fibroblasts, CellTiter-Glo (AID 1508586;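 active = mean z-score across replicates of 1.96 or higher in either the MELAS or the Rieske mutant cell line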;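 note: z relative to plate mean and SD of compound and empty wells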)
# [4] = viability rescue of complex I mutant cybrids, primary screen, cell-based, galactose medium, ATP luminescence (AID 1645843;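 active = z-score of at least 1.8 in each of two replicates, scored against plate mean and spread of sample wells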;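 note: positive z means more ATP and so rescue of galactose-driven cybrid death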); conditions: complex I mutant cybrid cells, 72 h, stronger effect = higher value
# [5] = test system: F380Y; experiment: modulators of BK channel variants, profiling panel, selectivity assay, cell-based, U2OS BacMam, thallium flux, beta subunits (AID 1259406); conditions: at 30 µM;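 note: initial slope of Thallos dye fluorescence rise after thallium is added; log ratio against the mean of 0.3% DMSO vehicle wells on the same plate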
# [6] = test system: F380Y/beta1; experiment: as above; conditions: at 30 µM
# [7] = test system: F380Y/beta2Delta; experiment: as above; conditions: at 30 µM
# [8] = test system: F380Y/beta4; experiment: as above; conditions: at 30 µM
# [9] = molecular target: Calcium-activated potassium channel subunit alpha-1 (Homo sapiens) + Leucine-rich repeat-containing protein 26 (Homo sapiens) (UniProt Q12791+Q2I0M4); experiment: as above; conditions: F380Y/Slo1WT/gamma1, at 30 µM
# Chain of Calcium-activated potassium channel subunit alpha-1 (Homo sapiens) + Leucine-rich repeat-containing protein 26 (Homo sapiens) (Q2I0M4 whole entry, looked up, one chain of several): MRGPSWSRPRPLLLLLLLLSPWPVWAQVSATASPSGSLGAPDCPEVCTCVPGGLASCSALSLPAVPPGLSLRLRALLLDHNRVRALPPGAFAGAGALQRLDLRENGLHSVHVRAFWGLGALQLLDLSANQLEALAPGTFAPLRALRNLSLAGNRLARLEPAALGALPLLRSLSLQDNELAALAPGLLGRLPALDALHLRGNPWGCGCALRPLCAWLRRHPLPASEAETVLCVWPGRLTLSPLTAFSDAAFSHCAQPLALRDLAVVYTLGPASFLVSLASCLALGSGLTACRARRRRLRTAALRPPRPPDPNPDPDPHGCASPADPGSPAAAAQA
# [10] = test system: R275C; experiment: as above; conditions: at 30 µM
# [11] = test system: R275C/beta1; experiment: as above; conditions: at 30 µM
# [12] = test system: R275C/beta2Delta; experiment: as above; conditions: at 30 µM
# [13] = test system: R275C/beta4; experiment: as above; conditions: at 30 µM
# [14] = test system: R275C/Slo1WT/beta2; experiment: as above; conditions: at 30 µM
# [15] = liver-stage malaria parasite growth inhibition, primary screen, cell-based, HepG2, luciferase luminescence, HepG2 viability (AID 624349; in the data active = parasite load remaining mostly below about 12%, no sharp cut-off; inactive = mostly above about 10%;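 note: 100% = mean of DMSO negative control wells on the same plate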); conditions: P. berghei liver stage in HepG2, luciferase luminescence, concentration not given here; parasite load remaining: stronger effect = lower value; viability: measured here: HepG2 viability without parasites
# [16] = Cy5 fluorescence interference with SSB-bound oligo, artefact control for HCV NS3 helicase inhibitor project, biochemical, NIH Clinical Collection, E. coli SSB (AID 743268; call rule not given here)
# [17] = test system: Hepatitis C virus NS3 helicase; experiment: HCV NS3 helicase inhibitors, primary screen, biochemical, fluorescence polarization, NIH Clinical Collection (AID 743270; call rule not given here); conditions: NS3 helicase binding to Cy5-dT15 DNA, stronger effect = higher value, concentration not given here
# [18] = molecular target: Single-stranded DNA-binding protein (Escherichia coli (strain K12)) (UniProt P0AGE0); experiment: E. coli SSB displacement from DNA, counter-screen for HCV NS3 helicase inhibitor project, biochemical, fluorescence polarization, NIH Clinical Collection (AID 743271; in the data active = inhibition above about 28%); conditions: stronger effect = higher value, concentration not given here
# [19] = fluorescence interference in NS3h assay format, artefact control for HCV NS3 helicase inhibitor project, biochemical, NIH Clinical Collection (AID 743272; call rule not given here;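 note: HCV NS3 helicase with a Cy5 labelled single stranded DNA probe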); conditions: fluorescence interference counterscreen, stronger effect = lower value
# [20] = stronger effect = lower value, cell number ratio, induced over uninduced
# [21] = measured here: relative caspase fold change +Dox/-Dox
# [22] = measured here: total cells with miR-34 induction, stronger effect = lower value
# [23] = measured here: total cells without miR-34 induction
# [24] = MELAS cybrid survival, CellTiter-Glo 48 h, stronger effect = higher value
# [25] = Rieske KO mouse fibroblast survival, CellTiter-Glo 72 h
compound,measurement,setting,value
CN1[C@@H]2CCC[C@H]1CC(NC(=O)c1nn(C)c3ccccc13)C2 (stereo partly specified),mean signal,[1],239 (inactive)
same,fold change,[2]; [20],0.964 (inactive)
same,fold change,[2]; [21],1.59
same,cell count,[2]; [22],10200
same,cell count,[2]; [23],10600
same,z-score,[3]; [24],0.342 (inactive) and -0.62 (inactive)
same,z-score,[3]; [25],0.00777 and -1.31
same,z-score,[4],0.01 (inactive)
same,log fold change Tl+ flux,[5],0.0826 (inactive)
same,log fold change Tl+ flux,[6],0.016 (inactive)
same,log fold change Tl+ flux,[7],0.036 (inactive)
same,log fold change Tl+ flux,[8],0.0312 (inactive)
same,log fold change Tl+ flux,[9],0.00528 (inactive)
same,log fold change Tl+ flux,[10],-0.0264 (inactive)
same,log fold change Tl+ flux,[11],0.0105 (inactive)
same,log fold change Tl+ flux,[12],0.0242 (inactive)
same,log fold change Tl+ flux,[13],0.0148 (inactive)
same,log fold change Tl+ flux,[14],0.0272 (inactive)
COc1ccc(C[C@H](C)NC[C@@H](O)c2ccc(O)c(NC=O)c2)cc1,parasite load remaining,[15],66.9% (inactive)
same,viability,[15],77.1%
same,fluorescence ratio,[16],1.02 (inactive)
same,inhibition,[17],-9.9% (inactive)
same,inhibition,[18],-0.1% (inactive)
same,fluorescence ratio,[19],0.98 (inactive)
same,mean signal,[1],235 (inactive)
same,fold change,[2]; [20],0.975 (inactive)
same,fold change,[2]; [21],0.716
same,cell count,[2]; [22],8230
same,cell count,[2]; [23],8440
same,z-score,[3]; [24],-0.844 (inactive)
same,z-score,[3]; [25],-0.643
same,z-score,[4],-0.475 (inactive)
same,log fold change Tl+ flux,[5],-0.0497 (inactive)
same,log fold change Tl+ flux,[6],-4.2e-05 (inactive)
same,log fold change Tl+ flux,[7],0.0145 (inactive)
same,log fold change Tl+ flux,[8],-0.0214 (inactive)
same,log fold change Tl+ flux,[9],0.0199 (inactive)
same,log fold change Tl+ flux,[10],0.00389 (inactive)
same,log fold change Tl+ flux,[11],0.0191 (inactive)
same,log fold change Tl+ flux,[12],-0.0506 (inactive)
same,log fold change Tl+ flux,[13],0.0483 (inactive)
same,log fold change Tl+ flux,[14],0.0259 (inactive)
CCN(CC)CC#CCOC(=O)C(O)(c1ccccc1)C1CCCCC1 (stereo unspecified),fluorescence ratio,[16],1.01 (inactive)
same,inhibition,[17],-5.91% (inactive)
same,inhibition,[18],1.05% (inactive)
same,fluorescence ratio,[19],0.97 (inactive)
same,mean signal,[1],265 (inactive)
same,z-score,[3]; [24],-0.351 (inactive) and 0.357 (inactive)
same,z-score,[3]; [25],0.474 and 0.0643
same,z-score,[4],-1.22 (inactive) and -1.39 (inactive)
same,log fold change Tl+ flux,[5],-0.0501 (inactive)
same,log fold change Tl+ flux,[6],-0.0697 (inactive)
same,log fold change Tl+ flux,[7],-0.0326 (inactive)
same,log fold change Tl+ flux,[8],0.0257 (inactive)
same,log fold change Tl+ flux,[9],-0.0619 (inactive)
same,log fold change Tl+ flux,[10],-0.105 (active)
same,log fold change Tl+ flux,[11],-0.00047 (inactive)
same,log fold change Tl+ flux,[12],-0.0198 (inactive)
same,log fold change Tl+ flux,[13],0.205 (active)
same,log fold change Tl+ flux,[14],-0.0121 (inactive)
CC(C)NCC(O)c1ccc(NS(C)(=O)=O)cc1 (stereo unspecified),fluorescence ratio,[16],1.06 (inactive)
same,inhibition,[17],1.19% (inactive)
same,inhibition,[18],-3.95% (inactive)
same,fluorescence ratio,[19],0.98 (inactive)
same,mean signal,[1],233 (inactive)
same,z-score,[3]; [24],-0.308 (inactive) and -0.43 (inactive) and 0.386 (inactive)
same,z-score,[3]; [25],0.759 and -0.504 and 0.277
same,log fold change Tl+ flux,[5],0.0283 (inactive)
same,log fold change Tl+ flux,[6],-0.0363 (inactive)
same,log fold change Tl+ flux,[7],0.0277 (inactive)
same,log fold change Tl+ flux,[8],0.0134 (inactive)
same,log fold change Tl+ flux,[9],-0.004 (inactive)
same,log fold change Tl+ flux,[10],-0.065 (inactive)
same,log fold change Tl+ flux,[11],-0.000905 (inactive)
same,log fold change Tl+ flux,[12],-0.0581 (inactive)
same,log fold change Tl+ flux,[13],0.0206 (inactive)
same,log fold change Tl+ flux,[14],0.0082 (inactive)
O=C1CC[C@@H](C(=O)N2CSC[C@H]2C(=O)O)N1 ([pGlu]-[Thz]-OH),parasite load remaining,[15],123% (inactive)
same,viability,[15],115%
same,fluorescence ratio,[16],1 (inactive)
same,inhibition,[17],5.94% (inactive)
same,inhibition,[18],3.75% (inactive)
same,fluorescence ratio,[19],0.96 (inactive)
same,mean signal,[1],225 (inactive)
same,z-score,[3]; [24],0.585 (inactive)
same,z-score,[3]; [25],-0.48
same,log fold change Tl+ flux,[5],-0.0365 (inactive)
same,log fold change Tl+ flux,[6],0.0192 (inactive)
same,log fold change Tl+ flux,[7],0.00122 (inactive)
same,log fold change Tl+ flux,[8],0.0189 (inactive)
same,log fold change Tl+ flux,[9],-0.0423 (inactive)
same,log fold change Tl+ flux,[10],-0.0391 (inactive)
same,log fold change Tl+ flux,[11],-0.0174 (inactive)
same,log fold change Tl+ flux,[12],-0.0226 (inactive)
same,log fold change Tl+ flux,[13],-0.00158 (inactive)
same,log fold change Tl+ flux,[14],-0.0454 (inactive)
Cc1cnc(C(=O)NCCc2ccc(S(=O)(=O)NC(=O)NC3CCCCC3)cc2)cn1,fluorescence ratio,[16],1.05 (inactive)
same,inhibition,[17],-5% (inactive)
same,inhibition,[18],-2% (inactive)
same,fluorescence ratio,[19],0.98 (inactive)
same,mean signal,[1],228 (inactive)
same,z-score,[3]; [24],0.0771 (inactive) and 0.00808 (inactive) and -0.837 (inactive)
same,z-score,[3]; [25],0.368 and 0.143 and -0.894
same,z-score,[4],1.17 (inactive) and 0.66 (inactive) and 1.06 (inactive)
same,log fold change Tl+ flux,[5],-0.0483 (inactive)
same,log fold change Tl+ flux,[6],-0.0347 (inactive)
same,log fold change Tl+ flux,[7],-0.0103 (inactive)
same,log fold change Tl+ flux,[8],0.0321 (inactive)
same,log fold change Tl+ flux,[9],-0.0267 (inactive)
same,log fold change Tl+ flux,[10],0.0214 (inactive)
same,log fold change Tl+ flux,[11],0.0314 (inactive)
same,log fold change Tl+ flux,[12],0.0193 (inactive)
same,log fold change Tl+ flux,[13],0.0322 (inactive)
same,log fold change Tl+ flux,[14],0.0429 (inactive)
CC(CCCCC(=O)Nc1ccc(C(F)(F)F)cc1)NCCc1cnc[nH]1 (stereo unspecified),parasite load remaining,[15],54.5% (inactive)
same,viability,[15],67%
same,fluorescence ratio,[16],0.96 (inactive)
same,inhibition,[17],-8.95% (inactive)
same,inhibition,[18],-4.33% (inactive)
same,fluorescence ratio,[19],0.92 (inactive)
same,mean signal,[1],233 (inactive)
same,fold change,[2]; [20],0.859 (inactive) and 0.909 (inactive)
same,fold change,[2]; [21],1.55 and 0.779
same,cell count,[2]; [22],8900 and 8240
same,cell count,[2]; [23],10400 and 9060
same,z-score,[4],0.675 (inactive) and -0.77 (inactive)
same,log fold change Tl+ flux,[5],0.0425 (inactive)
same,log fold change Tl+ flux,[6],0.0554 (inactive)
same,log fold change Tl+ flux,[7],-0.00659 (inactive)
same,log fold change Tl+ flux,[8],-0.0291 (inactive)
same,log fold change Tl+ flux,[9],0.0127 (inactive)
same,log fold change Tl+ flux,[10],-0.0675 (inactive)
same,log fold change Tl+ flux,[11],0.0449 (inactive)
same,log fold change Tl+ flux,[12],0.0193 (inactive)
same,log fold change Tl+ flux,[13],0.0332 (inactive)
same,log fold change Tl+ flux,[14],0.00571 (inactive)
